Unmarked numbers belong to inactive results. No rule for the calls is given here.

The assay relates to Aerobactin synthetase IucA (Klebsiella pneumoniae, hypervirulent). As to the kind of experiment: IucA enzyme inhibition, biochemical, LOPAC library, absorbance readout (AID 1346212).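 Also: 100% = no compound wells and 0% = no enzyme wells.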 The conditions noted are these: IucA enzyme assay, absorbance (OD) readout; hits give low values;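 tested at 8 µM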.
As a reminder, the remaining activity is the signal under treatment as a percentage of the control signal. As to `C[N+](C)(CCCCCC[N+](C)(C)CCCN1C(=O)c2cccc3cccc(c23)C1=O)CCCN1C(=O)c2cccc3cccc(c23)C1=O`, the remaining activity is 100%.
Under `CN(C)CC/C=C1\c2ccccc2COc2ccccc21` stands 121%; under `CO/N=C(\C(=O)N[C@@H]1C(=O)N2C(C(=O)O)=C(COC(C)=O)CS[C@H]12)c1csc(N)n1` (stereo in doubt), 123%.
On to `CC(C)NCC(O)COc1ccc(COCCOC(C)C)cc1` (stereo not given), for which the remaining activity is 91.4%.
Under `CC1CN(S(=O)(=O)c2cccc3cnccc23)CCN1` (stereo not given) stands 102%; under `CN=C(NC#N)Nc1ccc(C2=NNC(=O)CC2C)cc1` (stereo not given), 104%; under `CC(N)=NCc1cccc(CN)c1`, 103%.
Under `CCN(CC)CCOC(=O)c1cc(Cl)c(N)cc1OC` stands 103%.
Under `CC[C@@H]1SC2(CCN(C)CC2)NC1=O` stands 91.6%; under `CC[C@H](C)[C@H]1O[C@]2(CC[C@@H]1C)C[C@@H]1C[C@@H](C/C=C(\C)[C@@H](O[C@H]3C[C@H](OC)[C@@H](O[C@H]4C[C@H](OC)[C@@H](O)[C@H](C)O4)[C@H](C)O3)[C@@H](C)/C=C/C=C3\CO[C@@H]4[C@H](O)C(C)=C[C@@H](C(=O)O1)[C@]34O)O2`, 114%; under `Cc1ccc(=O)n(-c2ccccc2)c1`, 120%.
Consider `NC(=O)c1ccccc1`, for which the remaining activity was 109%.
The figure for `NC1CCN(c2cccc(Cl)n2)CC1` is 104%.
Under `Oc1ccc(/C=C/c2ccc(/C=C/c3ccc(O)cc3)c(Br)c2)cc1` stands 85%; under `CCCCCN(CCCCC)C(=O)C(CCC(=O)O)NC(=O)c1ccc(Cl)c(Cl)c1` (stereo not given), 110%; under `NC(N)=NCc1cccc(I)c1`, 118%.
Take `O=c1onc2n1-c1cc(Br)ccc1OC2`: the remaining activity is 105%.
Under `CC[C@@H]1Cc2cc(O)ccc2C2=C1c1ccc(O)cc1C[C@H]2CC` stands 89.7%; under `O=C1Nc2ccc(I)cc2/C1=C/c1cc(Br)c(O)c(Br)c1`, 113%; under `NCCNC(=O)c1ncsc1-c1cccc(F)c1`, 88.1%.
For the molecule `CC(C)(C)c1ccc(/C=C/C(=O)Nc2ccc3c(c2)OCCO3)cc1`, the remaining activity was 107%.
Under `C[C@]1(C2CCCC2)Cc2cc(OCC(=O)O)c(Cl)c(Cl)c2C1=O` stands 113%; under `Cc1cc2c(cc1Cl)N(C(=O)Nc1cccc3ncccc13)CC2`, 103%.
On to `c1ccc2c(c1)CC(N1CCN(c3cccc4c3OCCO4)CC1)C2`, for which the remaining activity was 108%.
The figure for `CC(=O)Oc1cc(C(C)C)c(OCCN(C)C)cc1C` is 118%.
The figure for `COC(=O)c1c(C)[nH]c(C)c1C(=O)c1ccccc1Cc1ccccc1` is 96.6%; for `CC[C@H](C)C(=O)O[C@H]1CCC=C2C=C[C@H](C)[C@H](CC[C@@H]3C[C@@H](O)CC(=O)O3)[C@H]21` it is 118%; for `Nc1nc(Cl)nc2c1ncn2[C@@H]1O[C@H](CO)[C@@H](O)[C@H]1O` it is 115%.
`N[C@@H](CS(=O)O)C(=O)O`: the remaining activity is 115%.
In the case of `CC(C)NC[C@H](O)COc1ccc(CC(N)=O)cc1`, the remaining activity is 115%.
Under `CCCCC/C=C\C[C@@H](O)/C=C/c1cccc(C[C@@H](O)CCCCO)n1` stands 92.2%; under `CC(C)(C)[C@]1(O)CCN2C[C@H]3c4ccccc4CCc4cccc(c43)[C@@H]2C1`, 105%; under `Nc1cc(=O)[nH]c(N)n1`, 126%.
The figure for `Cc1cccc(C(=O)NCN2CCN(c3ccccc3C#N)CC2)c1` is 123%; for `N#C/C(=C\c1ccc(O)c(O)c1)C(=O)c1ccc(O)c(O)c1` it is 79.7%.
The figure for `COc1ccccc1N1CCN(CCN(C(=O)C2CCCCC2)c2ccccn2)CC1` is 119%; for `C=C[C@@]1(C)CC(=O)[C@]2(O)[C@@]3(C)[C@@H](O)CCC(C)(C)[C@@H]3[C@H](O)[C@H](OC(C)=O)[C@@]2(C)O1` it is 107%; for `CC1=C(CC(=O)O)c2cc(F)ccc2/C1=C\c1ccc(S(C)(=O)=O)cc1` it is 93.6%.
Take `N[C@H]1CONC1=O`: the remaining activity was 113%.
Under `c1cc(CN2CCCCC2)cc(OCCCNc2nc3ccccc3s2)c1` stands 101%.

The values above are taken from PubChem BioAssay.
